Measured values taken from PubChem BioAssay (Tox21).
Inconclusive results are not listed. Calls of active or inactive are those of the source. Calls follow the shape of the dose curve; as a rule, active = well fitted curve in the direction sought with a large enough effect in the repeat runs; inconclusive = weak or mixed curves; inactive = no such curve, though single readings can be large; an effect the other way counts as inactive or inconclusive.

system: not listed separately; assay: qHTS assay to identify small molecule antagonists of the estrogen receptor alpha (ER-alpha) signaling pathway using the BG1 cell line - cell viability counter screen (AID 743081); settings: BG1Luc4E2 viability, CellTiter-Fluor, 22 h; series mostly up to 70.3 µM; activity change, negative = cytotoxicity: at the top concentration;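 also: compound given together with 17beta-estradiol as the ER stimulus; nearly all actives have a fitted effect of over 45% in size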
% is scaled to controls: 0 for no effect and ±100 for the full control effect; potency is read from the fitted curve at half-maximal effect.

Structure (SMILES)	activity change, negative = cytotoxicity	Potency
O=C(Cc1ccccc1)OCc1ccccc1	-1.5% [at 95 µM] (inactive)	–
ClC(Cl)Br	-1.47% [at 95 µM] (inactive)	–
Nc1cc(Cl)ccc1O	1.97% (inactive)	–
CC1CCCCC1NC(=O)Nc1ccccc1 (stereo unspecified)	13.6% (inactive)	–
CNC(=O)Oc1ccccc1C1OCCO1	-0.185% (inactive)	–
O=S(=O)(O)C(F)(F)C(F)(F)C(F)(F)C(F)(F)C(F)(F)C(F)(F)F	23.6% (inactive)	–
CSc1ccc(C(=O)C(C)(C)N2CCOCC2)cc1	6.17% (inactive)	–
O=[N+]([O-])c1ccc2c3c(cccc13)CC2	-1.41% (inactive)	–
COP(=S)(OC)Oc1ccc(S(N)(=O)=O)cc1	-7.01% (inactive)	–
CCSC(=O)N(CC)C1CCCCC1	13.5% (inactive)	–
c1coc(-c2nc3ccccc3[nH]2)c1	-3.16% (inactive)	–
CCCCOC(=O)[C@@H](C)Oc1ccc(Oc2ccc(C#N)cc2F)cc1	-4.77% (inactive)	–
O=C(O)C(Br)CBr (stereo unspecified)	-12.4% [at 95 µM] (inactive)	–
O=C(Nc1ccccc1)c1ccccc1I	-2.72% (inactive)	–
O=CNC(N1CCN(C(NC=O)C(Cl)(Cl)Cl)CC1)C(Cl)(Cl)Cl (stereo unspecified)	-0.146% (inactive)	–
Cc1coc2c1CCC(C)C2 (stereo unspecified)	5.9% [at 95 µM] (inactive)	–
CC1=C(C(=O)Nc2ccccc2)S(=O)(=O)CCO1	-3.07% (inactive)	–

Structure (SMILES)	activity change, negative = cytotoxicity	Potency
CC(Cl)(Cl)[N+](=O)[O-]	2.43% (inactive)	–
CNC(=O)Oc1ccc(N(C)C)c(C)c1	-6.73% (inactive)	–
CCOP(=S)(OCC)Oc1ncn(-c2ccccc2)n1	-9.39% (inactive)	–
CC(C)COP(=O)(OCC(C)C)OCC(C)C	-12% (inactive)	–
CCOC(=O)N(C)C(=O)CSP(=S)(OCC)OCC	-1.49% (inactive)	–
COc1cccc2c1cc([N+](=O)[O-])c1c(C(=O)O)cc3c(c12)OCO3	–	61.1 µM (active)
CCOC(=O)CP(=O)(OCC)OCC	6.24% (inactive)	–
NC(=O)c1cc([N+](=O)[O-])cc([N+](=O)[O-])c1	3.27% (inactive)	–
CC(=O)Nc1cc([As](=O)(O)O)ccc1O	6.43% (inactive)	–
O=C1OC(=O)C2C1C1(Cl)C(Cl)=C(Cl)C2(Cl)C1(Cl)Cl (stereo unspecified)	17.6% [at 95 µM] (inactive)	–
CCCCOP(=O)(O)OCCCC	17.5% (inactive)	–
Oc1c(Cl)cccc1Cl	3.45% (inactive)	–
CC1(C)CON(Cc2ccccc2Cl)C1=O	13% (inactive)	–
CC1(C)C(=O)NC(=O)NC1=O	-6.12% (inactive)	–
COC(=O)c1ccccc1S(=O)(=O)NC(=O)N(C)c1nc(C)nc(OC)n1	10.9% [at 95 µM] (inactive)	–
Nc1c(Br)cc([N+](=O)[O-])cc1[N+](=O)[O-]	–	31 µM (active)
Fc1ccc(C2(Cn3cncn3)OC2c2ccccc2Cl)cc1 (stereo unspecified)	-2.23% (inactive)	–

molecular target: Aromatase (Homo sapiens) (UniProt P11511); assay: qHTS assay to identify aromatase inhibitors (AID 743083); settings: MCF-7 aro ERE, testosterone-driven ERE luciferase, 24 h; series mostly up to 70.3 µM; activity, negative = inhibition: at the top concentration; also: nearly all actives have a fitted effect of over 55% in size
Sequence (P11511 whole entry, looked up): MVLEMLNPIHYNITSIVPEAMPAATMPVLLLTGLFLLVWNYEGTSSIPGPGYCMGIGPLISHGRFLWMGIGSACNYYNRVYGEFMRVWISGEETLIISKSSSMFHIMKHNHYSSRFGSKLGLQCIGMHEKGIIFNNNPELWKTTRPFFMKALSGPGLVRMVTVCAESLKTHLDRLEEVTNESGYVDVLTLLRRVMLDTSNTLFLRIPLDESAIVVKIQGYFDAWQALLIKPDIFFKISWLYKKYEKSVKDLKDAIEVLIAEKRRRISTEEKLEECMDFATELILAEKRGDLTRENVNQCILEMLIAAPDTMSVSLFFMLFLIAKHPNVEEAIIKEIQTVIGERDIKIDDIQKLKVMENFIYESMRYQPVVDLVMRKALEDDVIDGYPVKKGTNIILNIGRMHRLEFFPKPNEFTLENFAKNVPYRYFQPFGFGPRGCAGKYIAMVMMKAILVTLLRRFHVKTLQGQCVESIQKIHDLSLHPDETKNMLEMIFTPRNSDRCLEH

Structure (SMILES)	activity, negative = inhibition	Potency
O=C(Cc1ccccc1)OCc1ccccc1	4.57% [at 95 µM] (inactive)	–
ClC(Cl)Br	-0.578% [at 95 µM] (inactive)	–
Nc1cc(Cl)ccc1O	-13% (inactive)	–
CC1CCCCC1NC(=O)Nc1ccccc1 (stereo unspecified)	40.1% (inactive)	–
CNC(=O)Oc1ccccc1C1OCCO1	-13.2% (inactive)	–
O=S(=O)(O)C(F)(F)C(F)(F)C(F)(F)C(F)(F)C(F)(F)C(F)(F)F	9.28% (inactive)	–
CSc1ccc(C(=O)C(C)(C)N2CCOCC2)cc1	-4.59% (inactive)	–
O=[N+]([O-])c1ccc2c3c(cccc13)CC2	-1.43% (inactive)	–
COP(=S)(OC)Oc1ccc(S(N)(=O)=O)cc1	0.838% (inactive)	–
CCSC(=O)N(CC)C1CCCCC1	-9.31% (inactive)	–
c1coc(-c2nc3ccccc3[nH]2)c1	58.1% (inactive)	–
O=C1c2ccccc2C(=O)c2ccccc21	2.76% (inactive)	–
CCCCOC(=O)[C@@H](C)Oc1ccc(Oc2ccc(C#N)cc2F)cc1	-3.77% (inactive)	–
O=C(O)C(Br)CBr (stereo unspecified)	53.2% [at 95 µM] (inactive)	–
O=CNC(N1CCN(C(NC=O)C(Cl)(Cl)Cl)CC1)C(Cl)(Cl)Cl (stereo unspecified)	23.2% (inactive)	–
Cc1coc2c1CCC(C)C2 (stereo unspecified)	-4.48% [at 95 µM] (inactive)	–

Structure (SMILES)	activity, negative = inhibition	Potency
CC1=C(C(=O)Nc2ccccc2)S(=O)(=O)CCO1	–	48.5 µM (active)
CC(Cl)(Cl)[N+](=O)[O-]	4.07% (inactive)	–
CNC(=O)Oc1ccc(N(C)C)c(C)c1	28.5% (inactive)	–
CCOP(=S)(OCC)Oc1ncn(-c2ccccc2)n1	12.9% (inactive)	–
COc1cccc2c1cc([N+](=O)[O-])c1c(C(=O)O)cc3c(c12)OCO3	–	10.9 µM (active)
CCOC(=O)CP(=O)(OCC)OCC	11.7% (inactive)	–
NC(=O)c1cc([N+](=O)[O-])cc([N+](=O)[O-])c1	-2.56% (inactive)	–
CC(=O)Nc1cc([As](=O)(O)O)ccc1O	0.868% (inactive)	–
O=C1OC(=O)C2C1C1(Cl)C(Cl)=C(Cl)C2(Cl)C1(Cl)Cl (stereo unspecified)	-0.477% [at 95 µM] (inactive)	–
CCCCOP(=O)(O)OCCCC	4.14% (inactive)	–
Oc1c(Cl)cccc1Cl	77.1% (inactive)	–
CC1(C)CON(Cc2ccccc2Cl)C1=O	5.46% (inactive)	–
CC1(C)C(=O)NC(=O)NC1=O	4.25% (inactive)	–
COC(=O)c1ccccc1S(=O)(=O)NC(=O)N(C)c1nc(C)nc(OC)n1	6.82% [at 95 µM] (inactive)	–
Nc1c(Br)cc([N+](=O)[O-])cc1[N+](=O)[O-]	26.5% [at 95 µM] (inactive)	–
Fc1ccc(C2(Cn3cncn3)OC2c2ccccc2Cl)cc1 (stereo unspecified)	–	3.86 µM (active)
